tested on: HepG2; test: GSK_TCMDC: Percent inhibition of human HepG2 cell line. Test compounds present at 10uM.; format: functional

Question: CC(C)CC(=O)N1CCNC[C@@H]1C(=O)NCc1ccc(Cl)c(Cl)c1.O=C(O)C(F)(F)F was tested. Which Inhibition did it give?
Answer: Its Inhibition is 0%.

Question: How did the Inhibition turn out when Cc1ccc2[nH]c(-c3cc(-c4cccc(CCN5CCOCC5)c4)cnc3N)nc2c1.O=C(O)C(F)(F)F was run?
Answer: The Inhibition was 50%.

Question: With CC(=O)Nc1nc(C(=O)Nc2cccc(-c3cccc(-c4nc5ccccc5[nH]4)c3)c2)cs1 as the compound, how does the Inhibition read?
Answer: Its Inhibition is 31%.

Question: With Oc1ccccc1-c1nc2cccnc2n1CCc1cccc(C(F)(F)F)c1 as the compound, how does the Inhibition read?
Answer: Its Inhibition is 4%.

Question: With CCCCOc1c(CNCCCCCCNCc2ccc3ccccc3c2OCCCC)ccc2ccccc12.CS(=O)(=O)O as the compound, how does the Inhibition read?
Answer: Its Inhibition is 99%.

Question: How did the Inhibition turn out when O=C(O)C(F)(F)F.Oc1ccc(CCNc2nc(NCc3ccc4cc(Cl)ccc4c3)nc(N3CCNCC3)n2)cc1 was run?
Answer: The Inhibition was 14%.

Question: How did the Inhibition turn out when COc1ccc2c(O)c(C3CCC(c4ccc(Cl)cc4)CC3)c(C)nc2c1 (stereo not given) was run?
Answer: The Inhibition was 2%.

Question: O=C(Nc1ccc(OC2CCN(Cc3ccc(F)cc3)C2)c(Cl)c1)c1ccco1.O=C(O)C(F)(F)F (stereo not given) was tested. Which Inhibition did it give?
Answer: Its Inhibition is 9%.

Question: For CC[C@H](C)CNC(=O)c1cncc(-c2ccc(CNC3CCCC3)cc2)c1.O=C(O)C(F)(F)F, which Inhibition is on record?
Answer: Its Inhibition is 0%.

Question: With Cc1cc(NC(=O)c2ccco2)ccc1OC1CCN(Cc2ccccc2)CC1.O=C(O)C(F)(F)F as the compound, how does the Inhibition read?
Answer: Its Inhibition is 3%.

Question: With CCOCc1cnc(C)nc1CNC(=O)c1c(C)[nH]c2ccc(C)cc12 as the compound, how does the Inhibition read?
Answer: The Inhibition was 8%.

Question: O=C1CC(C(=O)O)CC(=O)N1 was tested. Which Inhibition did it give?
Answer: The Inhibition was 0%.

Question: Which Inhibition does the source give for Cc1cc(O)c(CN(C)Cc2ccc3c(c2)OCCO3)cc1C(C)C here?
Answer: The Inhibition was 10%.

Question: Which Inhibition does the source give for O=C(Nc1cccc(CN2CCCN(Cc3ccc(F)cc3)CC2)c1)c1cc2ccccc2s1.O=C(O)C(F)(F)F here?
Answer: The Inhibition was 29%.

Question: Which Inhibition does the source give for Clc1ccc2c(N3CCCNCC3)ccnc2c1 here?
Answer: Its Inhibition is 11%.

Question: Which Inhibition does the source give for CCCc1c(C(=O)OCC)c2cc(O)ccc2n1-c1ccc(OC)cc1 here?
Answer: The Inhibition was 0%.

Question: Which Inhibition does the source give for COc1ccc2nccc(N(C)CC3(O)CCN(CCc4ccc5c(c4)OCCO5)CC3)c2n1.Cl here?
Answer: Its Inhibition is 15%.

Question: Cl.N#Cc1ccc2c(c1)CCN(CCC1CCC(NC(=O)/C=C/c3c[nH]c4ccc(F)cc34)CC1)CC2 (stereo not given) was tested. Which Inhibition did it give?
Answer: Its Inhibition is 18%.

Question: O=C(Cc1ccccc1)NC(CCN1CCC(NC(=O)c2ccc(Cl)cc2)CC1)c1ccc(Cl)c(Cl)c1 (stereo not given) was tested. Which Inhibition did it give?
Answer: Its Inhibition is 17%.

Question: CCOc1ccc2[nH]c(C)cc(=NN=Cc3ccccc3)c2c1 was tested. Which Inhibition did it give?
Answer: Its Inhibition is 5%.

Question: Which Inhibition does the source give for CC(C)Oc1cc2c(cc1NS(=O)(=O)c1ccc(-c3ccc(Cl)cc3)cc1F)CCN(C)CC2.Cl here?
Answer: Its Inhibition is 29%.

Question: Which Inhibition does the source give for O=C(Cc1ccccc1)NC(CCN1CCC(O)(c2cccc(C(F)(F)F)c2)CC1)c1ccc(Cl)c(Cl)c1 (stereo not given) here?
Answer: The Inhibition was 25%.

Question: How did the Inhibition turn out when CN1CCCN(Cc2ccc(-c3ccc(NC(=O)c4cccc(Cl)c4)cc3)cc2)CC1.O=C(O)C(F)(F)F was run?
Answer: The Inhibition was 55%.

Question: Cc1[nH]c(C)c(-c2ccc(Br)cc2)c(=O)c1Cl was tested. Which Inhibition did it give?
Answer: Its Inhibition is 22%.

Question: Which Inhibition does the source give for CCc1c[nH]c2c(N3CCCC3=O)cc(C(=O)N[C@@H](Cc3ccccc3)[C@H](O)CNC3CCCCC3)cc12.O=CO here?
Answer: The Inhibition was 12%.

Question: For CC(C)(C)OC(=O)NCc1ccc(Nc2nnc(-c3ccc(OCC(=O)NCc4ccc(C(C)(C)C)cc4)c([N+](=O)[O-])c3)o2)cc1, which Inhibition is on record?
Answer: Its Inhibition is 10%.

Question: CN(C(=O)c1ccccc1)C1c2cc(C#N)ccc2OC(C)(C)C1O (stereo not given) was tested. Which Inhibition did it give?
Answer: Its Inhibition is 8%.

Question: With O=C(O)C(F)(F)F.c1ccc(CNCCn2c(-c3ccc4c(c3)CCO4)nc3c(N4CCCC4)cccc32)cc1 as the compound, how does the Inhibition read?
Answer: The Inhibition was 9%.

Question: Which Inhibition does the source give for Cc1ccc(-c2cncc(-c3cc(NC4CCN(Cc5ccccc5)CC4)nc(-c4ccccc4)n3)c2)cc1 here?
Answer: The Inhibition was 0%.

Question: For N#Cc1ccc2c(c1)CN(C1CCC(NC(=O)C3=Cc4cc(Cl)ccc4OC3)CC1)CCC2 (stereo not given), which Inhibition is on record?
Answer: The Inhibition was 0%.

Question: Which Inhibition does the source give for COCc1ccccc1C(=O)NCCOc1cc(C)cc(C)c1 here?
Answer: The Inhibition was 26%.

Question: COc1c(OC)c(OC)c2ccccc2c1CNCCCCCCNCc1c(OC)c(OC)c(OC)c2ccccc12.Cl was tested. Which Inhibition did it give?
Answer: Its Inhibition is 99%.

Question: For CCOCCCNc1sc(S(=O)(=O)c2ccccc2)nc1S(=O)(=O)c1ccc(C)cc1, which Inhibition is on record?
Answer: The Inhibition was 0%.

Question: With O=C(O)c1ccc2nc(-c3ccccn3)c(-c3ccccn3)nc2c1 as the compound, how does the Inhibition read?
Answer: The Inhibition was 3%.

Question: Which Inhibition does the source give for c1ccc(Oc2ccc(Nc3ccnc4cc(-c5cccc(CN6CCOCC6)c5)ccc34)cc2)cc1 here?
Answer: The Inhibition was 14%.

Question: Which Inhibition does the source give for CCC[C@@H](/C=N/N(C)C(=O)OC(C)(C)C)NC(=O)[C@H](CC(C)C)NC(=O)c1cc2cccc(OC)c2o1 here?
Answer: The Inhibition was 5%.

Question: Which Inhibition does the source give for N#Cc1ccc(N/C(=N\c2ccccc2Br)N(C2CCCCC2)C2CCCCC2)c(O)c1 here?
Answer: Its Inhibition is 4%.

Question: For CC(ON1C(N)=NC(N)=NC1(C)C)c1ccccc1 (stereo not given), which Inhibition is on record?
Answer: The Inhibition was 65%.

Question: How did the Inhibition turn out when Cc1cc(Cl)c(S(=O)(=O)N2CCc3ccccc32)cc1OCC(=O)NC1CCCCC1 was run?
Answer: The Inhibition was 28%.

Question: CCOC(=O)c1ccc(-c2cnc(N)c(-c3nc4cccc(C)c4[nH]3)c2)cc1 was tested. Which Inhibition did it give?
Answer: Its Inhibition is 43%.

— ChEMBL document CHEMBL1157539, “Thousands of chemical starting points for antimalarial lead identification” (Nature, 2010)
